Most compounds without a hit are left out; they make up all but 19% or so of the library.
DT40 TDP1 no CPT: qHTS for Inhibitors of human tyrosyl-DNA phosphodiesterase 1 (TDP1): qHTS in cells in absence of CPT; Potency, µM (doses to about 46.2 µM), hits mostly inhibitors; DT40 Tdp1-/- hTDP1 cells, no CPT, ATP luminescence, 48 h; hit rate 15% among 420,000; further: nearly all actives have a fitted effect of over 55% in size
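No-CPT arm: Tdp1-/-;hTDP1 DT40 cells (400/well) plus compounds, incubated ≥48 hr at 37 °C. Readout CellTiter-Glo luminescence.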
TDP1 cell CPT: DT40-hTDP1 cell growth loss with CPT. chicken DT40 Tdp1-/-;hTDP1 cells + 20 nM CPT, ATP luminescence, 48 h. Potency, µM (top dose mostly 46.2 µM), actives largely listed as inhibitors. hit rate 12% among 420,000. AID 686979; further: nearly all actives have a fitted effect of over 55% in size
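Cell growth measured by CellTiter-Glo luminescence after a minimum 48 h, 37 C compound exposure with 20 nM CPT in Tdp1-knockout DT40 cells stably expressing hTDP1, seeded 400/well; qHTS titration format.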
HT1080 IDH1KD tx: kills HT-1080 cells with IDH1 knockdown; HT-1080 IDH1 knockdown viability, ATP luminescence, 48 h; Potency, µM (highest dose often 46.1 µM), usual class: cytotoxic; hit rate 2% among 360,000
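Using the IDH1-knockdown HT-1080 line run in the same batch and compound series as the NT line, viability after 48 h at 37 °C was determined by CellTiter-Glo luminescence and expressed as % activity.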
IL-1B inflam inh: blocks inflammasome-driven IL-1 beta release; THP-1 LPS/ATP IL-1B secretion, AlphaLISA, 16 h; hits give low values; activity change, % at 57.5 µM; hit rate 4.7% among 360,000; AID 743279; in the data active means activity change below about -50%; inconclusive means mostly about -30% to -49%
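Secreted IL-1B measured by AlphaLISA bead assay after 16 h compound exposure of THP-1 cells; compounds (final up to 57.5 uM) added 1 h before LPS (250 ng/mL) and ATP (1.25 mM) stimulation; lower signal means less secretion.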
HT1080NT lethal: kills 2HG-producing HT-1080-NT fibrosarcoma cells | HT-1080-NT fibrosarcoma viability, CellTiter-Glo ATP luminescence, 48 h | Potency, µM (top dose mostly 46.1 µM), hits mostly cytotoxic | hit rate 1.6% among 360,000 | AID 686970;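 further: NT is the 2HG producing partner of a matched IDH1 knockdown line; nearly all actives have a fitted effect of over 55% in size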
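A 48-hour cytotoxicity screen used HT-1080-NT cells plated 2 hours before compound delivery. ATP-based CellTiter-Glo luminescence measured viability, normalized to DMSO and no-cell controls.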
Each line names hits and unclear results; the compound was inactive in the other large screens. Unless noted, the call rests on the fitted dose curve; in most records, active means well fitted curve in the direction sought with a large enough effect; inconclusive means small, poorly fitted or top-dose-only effect, or another doubt; inactive means no such curve, though single readings can be large; an effect the other way counts as inactive or inconclusive.

CCOc1ccccc1CNC(=O)CCNS(=O)(=O)c1ccc2[nH]c(=O)oc2c1	none
Cc1c(C(=O)N2CCOCC2)sc(NC(=O)c2ccc3c(c2)OCO3)c1C#N	none
C/C(=N/NC(=O)CNC(=O)c1ccccc1F)c1ccc2c(c1)CCCC2	DT40 TDP1 no CPT inconclusive, TDP1 cell CPT inconclusive
COc1ccc(N=C2SC(CC(=O)Nc3ccc(OC)cc3OC)C(=O)N2C)cc1 (stereo not drawn)	none
CCN(CC)CCN(CC(=O)Nc1c(C)cc(C)cc1C)C(=O)c1ccccc1	IL-1B inflam inh -68.4
CCc1ccc(NC(=O)CC2C(=O)N(c3cccc(C)c3)C(=O)N2Cc2cccs2)cc1 (stereo not drawn)	DT40 TDP1 no CPT 20.6µM, TDP1 cell CPT 20.6µM (no result: HT1080 IDH1KD tx, IL-1B inflam inh, HT1080NT lethal)
COC(=O)[C@H](NC(=O)c1cc([C@@H](NC(=O)OC(C)(C)C)C(C)C)sc1N)C(C)C	DT40 TDP1 no CPT inconclusive, TDP1 cell CPT inconclusive
C[C@H](NC(=O)c1nc[nH]c1C(=O)N[C@@H](Cc1ccccc1)C(=O)OC(C)(C)C)C(=O)OCc1ccccc1	DT40 TDP1 no CPT 18µM, TDP1 cell CPT inconclusive
Nc1ncnc2c1ncn2[C@@H]1O[C@H](CNC(=O)[C@@H](N)COCc2ccccc2)[C@@H](O)[C@H]1O	none
CCOC(=O)c1cccc(NC(=O)c2cc3sccc3n2Cc2ccc(Cl)cc2)c1	DT40 TDP1 no CPT 18µM, TDP1 cell CPT inconclusive (no result: HT1080 IDH1KD tx, IL-1B inflam inh, HT1080NT lethal)
COc1cccc(-c2sc3ccc(OC)cc3c2C#CC(C)(C)O)c1	DT40 TDP1 no CPT 18µM, TDP1 cell CPT 23µM, IL-1B inflam inh -88
Cn1c(=O)c2c(nc(NCCc3ccccc3)n2Cc2cccc(Br)c2)n(C)c1=O	DT40 TDP1 no CPT 13µM, TDP1 cell CPT 12µM (no result: HT1080 IDH1KD tx, IL-1B inflam inh, HT1080NT lethal)
CCN(CC)S(=O)(=O)c1cccc(C(=O)OCC(=O)NCc2ccccc2OC)c1	none
CCOC(=O)CC(=O)CSc1nc(-c2cccnc2)ccc1C#N	DT40 TDP1 no CPT 3.5µM, TDP1 cell CPT inconclusive
Cc1ccc2c(c1)c1c(c(=O)n(-c3cccc(Cl)c3)c(=O)n1CC(N)=O)n2C	none (no result: HT1080 IDH1KD tx, IL-1B inflam inh, HT1080NT lethal)
O=C(O)CSc1cc(C(F)(F)F)nc(-c2ccccn2)n1	none
CC(CC(=O)Nc1ccc2c(c1)c(=O)n(C)n2Cc1ccc(F)cc1)C(F)(F)F (stereo not drawn)	DT40 TDP1 no CPT inconclusive, TDP1 cell CPT inconclusive
Fc1ccccc1COc1ccc2ccccc2c1CNc1nn[nH]n1	HT1080 IDH1KD tx 16µM, HT1080NT lethal 13µM
CC(C)N1C(=O)CCC1C(=O)O (stereo not drawn)	none
Cc1ccc(C)c(NC(=O)Cn2c(=O)n(-c3ccccc3C)c(=O)c3c2c2cc(C)ccc2n3C)c1	TDP1 cell CPT inconclusive (no result: HT1080 IDH1KD tx, IL-1B inflam inh, HT1080NT lethal)
Cc1ccc(CN2C(=O)C(O)(c3c[nH]c4ccccc34)c3cc(Cl)ccc32)cc1 (stereo not drawn)	DT40 TDP1 no CPT 23.1µM, TDP1 cell CPT inconclusive (no result: HT1080 IDH1KD tx, IL-1B inflam inh, HT1080NT lethal)
COc1ccc2nc(SCC(=O)N(C)C3CCCCC3)[nH]c2c1	none
COc1ccc(S(=O)(=O)N2CCc3ccccc32)cc1C(=O)OCc1nnc(-c2ccccc2)o1	none
OC(c1cccc(CN2CCCCC2)c1)c1ncc(-c2ccccc2Cl)[nH]1 (stereo not drawn)	TDP1 cell CPT inconclusive
Cc1c(C(=O)N2CCC(C)CC2)c(S(=O)(=O)Nc2ccc(OC(F)(F)F)cc2)c(C)n1C	DT40 TDP1 no CPT 16.4µM, TDP1 cell CPT inconclusive (no result: HT1080 IDH1KD tx, IL-1B inflam inh, HT1080NT lethal)
CC(/C=C(\NC(=O)c1ccccc1)C(=O)N=Nc1c(O)[nH]c2ccc(C)cc12)=C\c1ccccc1	DT40 TDP1 no CPT 8.2µM, TDP1 cell CPT 8.2µM
COc1ccc(CNC(=O)c2ccc3c(c2)N(Cc2ccccc2)CCS3)cc1	DT40 TDP1 no CPT 15µM, TDP1 cell CPT inconclusive (no result: HT1080 IDH1KD tx, IL-1B inflam inh, HT1080NT lethal)
O=C1Nc2ccc(Cl)cc2[C@@](C#CC2CC2)(C(F)(F)F)O1	DT40 TDP1 no CPT 17µM, TDP1 cell CPT inconclusive (no result: HT1080 IDH1KD tx, IL-1B inflam inh, HT1080NT lethal)

Screening results: PubChem, National Center for Advancing Translational Sciences (NCATS)
